# Experimental data from PubChem BioAssay.
# Biological target: PEG-3 (UniProt Q6IN02)
# Assay: inhibition of PEG-3 promoter-driven reporter – cell-based, HeLa, luciferase, CREF/GAPDH counter-screen panel, dose response (AID 624167)
# Conditions: CREF/GAPDH counter-screens; HeLa PEG-Prom luciferase reporter, overnight, run 1, dose range 1, at 100 µM (top of the series) unless noted
# Chain of PEG-3 (Q6IN02 whole entry, looked up): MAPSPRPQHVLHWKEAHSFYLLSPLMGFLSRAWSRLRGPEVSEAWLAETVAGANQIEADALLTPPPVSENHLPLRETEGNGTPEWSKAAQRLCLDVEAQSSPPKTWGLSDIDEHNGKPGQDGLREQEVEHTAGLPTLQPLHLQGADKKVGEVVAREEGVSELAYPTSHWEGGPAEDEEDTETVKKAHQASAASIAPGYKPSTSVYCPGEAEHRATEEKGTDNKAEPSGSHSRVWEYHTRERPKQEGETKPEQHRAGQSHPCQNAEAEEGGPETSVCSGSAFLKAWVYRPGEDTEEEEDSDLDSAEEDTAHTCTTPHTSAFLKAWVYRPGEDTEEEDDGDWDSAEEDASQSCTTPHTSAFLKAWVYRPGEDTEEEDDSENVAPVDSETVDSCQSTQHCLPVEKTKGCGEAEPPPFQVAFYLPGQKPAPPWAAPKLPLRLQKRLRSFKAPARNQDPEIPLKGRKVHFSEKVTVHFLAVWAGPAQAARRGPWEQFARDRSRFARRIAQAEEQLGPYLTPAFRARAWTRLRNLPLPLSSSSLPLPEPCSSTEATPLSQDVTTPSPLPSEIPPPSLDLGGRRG
row,SMILES,inhibition [%]
1,Cc1ccc(-n2cc(CNCCCn3ccnc3C)c(-c3ccc(F)cc3)n2)cc1,99.8
2,Cc1cccc2c1-c1sc(C(=O)NCCCN3CCCC(C)C3)cc1CO2 (stereo not drawn),99.3
3,CC(C)NC(=O)NC(=O)COC(=O)c1c2c(nc3ccccc13)CCC2,101
4,CC1(C(=O)NCc2cccc3ccccc23)CCN1C(=O)Cc1ccc(-c2ccccc2)cc1 (stereo not drawn),52.6
5,O=C(Nc1ccc(-c2cn3ccsc3n2)cc1)c1ccc(F)c(S(=O)(=O)N2CCOCC2)c1,0.918
6,Cc1ccc2sc(N(CCCN(C)C)C(=O)c3ccc(S(=O)(=O)N(C)C4CCCCC4)cc3)nc2c1C,102
7,CC(=O)Nc1cccc(-c2ccnc3c2CC(C)(C(=O)Nc2cccc(C(F)(F)F)c2)O3)c1 (stereo not drawn),92.6
8,CC1(C)C(=O)C=CC(=O)C(C)(C)C(=O)C=CC(=O)C(C)(C)C2=CC=C(O2)C(C)(C)C(=O)C=CC1=O,102
9,COCc1ccc(CN2CCC(C(=O)Nc3cccc(-c4cccc(Cl)c4)c3)CC2)o1,97.5
10,c1cc2c3c(cccc3c1)NC1(CCC3(CC1)Nc1cccc4cccc(c14)N3)N2,97.7
11,O=S(=O)(c1cccs1)N1CCN(c2ccnc3cc(Cl)ccc23)CC1,83.3
12,CC(=O)NC(c1ccccc1)c1cc(Cl)c2cccnc2c1O (stereo not drawn),96.6
13,NC(N)=N/N=C/c1ccc(Cl)cc1Cl,97.7
14,O=C1N[C@@H](c2ccccc2)COC(=O)[C@@H](Cc2ccc(F)cc2)CC/C=C/C[C@H]1CC(=O)N(CCO)Cc1ccccc1,95.6
15,COc1cccc(Nc2nc(C(N)Cc3ccccc3)cs2)n1 (stereo not drawn),97.8
16,COc1cc(C=NO)nc(-c2ccccn2)c1,71.9
17,COCCn1c(C)cc(C(=O)CSc2nnc3ccccn23)c1C,98.8
18,Cc1cc2c(c(/C=C/C(=O)c3ccccc3)c1)OC1(C=C2)Oc2ccccc2C(=O)N1C (stereo not drawn),102
19,Nc1c(C(=O)Nc2cccc(C(=O)O)c2)sc2nc3c(cc12)CCCC3,92.6
20,CCc1cccc(CC)c1NC(=S)NCCc1c(C)[nH]c2ccc(C)cc12,89.5

row,SMILES,inhibition [%]
1,O=C1/C(=C/c2ccccc2Cl)SC(=S)N1CCCC(=O)N(CCO)c1ccccc1,99.7
2,CN(C)CCNc1ccc(CO)c2oc3ccc(O)cc3c(=O)c12,99.1
3,C[C@@H]1[C@H]2[C@@H]3CC[C@@H](C3)[C@H]2CN[C@H]1c1cn(Cc2ccccc2)c2ccccc12,99.2
4,O=C(O)c1ccc(N/N=C/c2ccc(OC(=O)c3ccccc3Cl)cc2)cc1,99.2
5,CCOC(=O)c1ccc(NC(=O)C2CCCN(S(=O)(=O)c3ccc(F)cc3)C2)cc1 (stereo not drawn),97.3
6,COc1ccc(CC(=O)N(Cc2ccccc2)c2ccccc2)cc1S(=O)(=O)N1CCOCC1,82.4
7,CC(C)(C)c1ccc(/C=N/Nc2ccc(C(=O)O)cc2)cc1,89
8,Cn1nnnc1Sc1ncnc2scc(-c3ccsc3)c12,102
9,Cc1nc(N2CCN(c3ccccn3)CC2)c2c(C)c(C(=O)Nc3ccccc3F)sc2n1,53.1
10,CN(C)CCc1cc2c(c3c1ccc1ccccc13)OCO2,98.3
11,O=C(c1ccccc1)N(C(=O)c1ccccc1)c1ncnc2c1C(c1ccccc1)c1c(ccc3ccccc13)O2 (stereo not drawn),52.7
12,O=C(C=Cc1ccccn1)c1ccccc1,101
13,CC(C)CC(N)c1csc(Nc2ccc(C(=O)N(C)Cc3ccccc3)cn2)n1 (stereo not drawn),96.3
14,Cc1ccc(C(=O)N(CCCN(C)C)c2nc3ccc(Cl)cc3s2)cc1C,99.5
15,CCOC(=O)c1cnc2c(cnn2C)c1NCCCN(C)C,80.7
16,CN1CCN(CCNC(=O)c2ccc3nc(-c4ccc(F)cc4)c(-c4ccc(F)cc4)nc3c2)CC1,99.2
17,CCCCCCCCCC[N+](C)(C)CC/C=C1/c2ccccc2Sc2ccc(Cl)cc21,99.8
18,O=C(Nc1ccccc1)c1nc[nH]c1C(=O)NCCCCNC(=O)c1[nH]cnc1C(=O)Nc1ccccc1,22.3
19,CCCCCCSc1cc(-c2nc3ccc(C)cn3c2NCCCC)ccc1OC,98.7

# Biological target: PEG-3 (UniProt Q6IN02)
# Assay: as above
# Conditions: CREF/GAPDH counter-screens; HeLa PEG-Prom luciferase reporter, overnight, run 2, dose range 1, at 100 µM (top of the series) unless noted
row,SMILES,inhibition [%]
1,Cc1ccc(-n2cc(CNCCCn3ccnc3C)c(-c3ccc(F)cc3)n2)cc1,98.7
2,Cc1cccc2c1-c1sc(C(=O)NCCCN3CCCC(C)C3)cc1CO2 (stereo not drawn),98.5
3,CC(C)NC(=O)NC(=O)COC(=O)c1c2c(nc3ccccc13)CCC2,93.6
4,CC1(C(=O)NCc2cccc3ccccc23)CCN1C(=O)Cc1ccc(-c2ccccc2)cc1 (stereo not drawn),43.6
5,O=C(Nc1ccc(-c2cn3ccsc3n2)cc1)c1ccc(F)c(S(=O)(=O)N2CCOCC2)c1,-62.2
6,Cc1ccc2sc(N(CCCN(C)C)C(=O)c3ccc(S(=O)(=O)N(C)C4CCCCC4)cc3)nc2c1C,102
7,CC(=O)Nc1cccc(-c2ccnc3c2CC(C)(C(=O)Nc2cccc(C(F)(F)F)c2)O3)c1 (stereo not drawn),88.4
8,CC1(C)C(=O)C=CC(=O)C(C)(C)C(=O)C=CC(=O)C(C)(C)C2=CC=C(O2)C(C)(C)C(=O)C=CC1=O,98.9
9,COCc1ccc(CN2CCC(C(=O)Nc3cccc(-c4cccc(Cl)c4)c3)CC2)o1,99
10,c1cc2c3c(cccc3c1)NC1(CCC3(CC1)Nc1cccc4cccc(c14)N3)N2,102
11,O=S(=O)(c1cccs1)N1CCN(c2ccnc3cc(Cl)ccc23)CC1,90.7
12,CC(=O)NC(c1ccccc1)c1cc(Cl)c2cccnc2c1O (stereo not drawn),99.7
13,NC(N)=N/N=C/c1ccc(Cl)cc1Cl,99.1
14,O=C1N[C@@H](c2ccccc2)COC(=O)[C@@H](Cc2ccc(F)cc2)CC/C=C/C[C@H]1CC(=O)N(CCO)Cc1ccccc1,97.4
15,COc1cccc(Nc2nc(C(N)Cc3ccccc3)cs2)n1 (stereo not drawn),99.1
16,COc1cc(C=NO)nc(-c2ccccn2)c1,73.1
17,COCCn1c(C)cc(C(=O)CSc2nnc3ccccn23)c1C,94.2
18,Cc1cc2c(c(/C=C/C(=O)c3ccccc3)c1)OC1(C=C2)Oc2ccccc2C(=O)N1C (stereo not drawn),101
19,Nc1c(C(=O)Nc2cccc(C(=O)O)c2)sc2nc3c(cc12)CCCC3,77.5
20,CCc1cccc(CC)c1NC(=S)NCCc1c(C)[nH]c2ccc(C)cc12,83.9

row,SMILES,inhibition [%]
1,O=C1/C(=C/c2ccccc2Cl)SC(=S)N1CCCC(=O)N(CCO)c1ccccc1,102
2,CN(C)CCNc1ccc(CO)c2oc3ccc(O)cc3c(=O)c12,101
3,C[C@@H]1[C@H]2[C@@H]3CC[C@@H](C3)[C@H]2CN[C@H]1c1cn(Cc2ccccc2)c2ccccc12,102
4,O=C(O)c1ccc(N/N=C/c2ccc(OC(=O)c3ccccc3Cl)cc2)cc1,71.9
5,CCOC(=O)c1ccc(NC(=O)C2CCCN(S(=O)(=O)c3ccc(F)cc3)C2)cc1 (stereo not drawn),100
6,COc1ccc(CC(=O)N(Cc2ccccc2)c2ccccc2)cc1S(=O)(=O)N1CCOCC1,91.1
7,CC(C)(C)c1ccc(/C=N/Nc2ccc(C(=O)O)cc2)cc1,98.5
8,Cn1nnnc1Sc1ncnc2scc(-c3ccsc3)c12,102
9,Cc1nc(N2CCN(c3ccccn3)CC2)c2c(C)c(C(=O)Nc3ccccc3F)sc2n1,34.9
10,CN(C)CCc1cc2c(c3c1ccc1ccccc13)OCO2,99.1
11,O=C(c1ccccc1)N(C(=O)c1ccccc1)c1ncnc2c1C(c1ccccc1)c1c(ccc3ccccc13)O2 (stereo not drawn),28.4
12,O=C(C=Cc1ccccn1)c1ccccc1,101
13,CC(C)CC(N)c1csc(Nc2ccc(C(=O)N(C)Cc3ccccc3)cn2)n1 (stereo not drawn),102
14,Cc1ccc(C(=O)N(CCCN(C)C)c2nc3ccc(Cl)cc3s2)cc1C,101
15,CCOC(=O)c1cnc2c(cnn2C)c1NCCCN(C)C,88.6
16,CN1CCN(CCNC(=O)c2ccc3nc(-c4ccc(F)cc4)c(-c4ccc(F)cc4)nc3c2)CC1,98.2
17,CCCCCCCCCC[N+](C)(C)CC/C=C1/c2ccccc2Sc2ccc(Cl)cc21,101
18,O=C(Nc1ccccc1)c1nc[nH]c1C(=O)NCCCCNC(=O)c1[nH]cnc1C(=O)Nc1ccccc1,59.3
19,CCCCCCSc1cc(-c2nc3ccc(C)cn3c2NCCCC)ccc1OC,101
